This passage reports PBM binding z-score results from the supplement of paper PMC6555819.

Holding throughout (test): PBM binding z-score (relative to random genomic background probes); higher = stronger binding; sequences stand for … in GC…GCGATTGACAGCGTAGAATGAAGG
The test system of assay [1] is FXR:RXRa (NR concentration 270 nM, RXRa partner concentration 90 nM). Put shortly: (§1)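 Custom Agilent 4×180K protein-binding microarrays carried double-stranded probes. Their 34-nt variable regions held direct-repeat seeds, single-nucleotide variants, half-site ablations and random human genomic background sequences. Arrays were incubated 1 h with ligand-free nuclear receptor dimers in PBS pH 7.4, 2% milk, 0.02% Triton X-100, 1 mM DTT, 0.2 mg/mL BSA and 0.4 mg/ml salmon testes DNA. Antibodies against each partner (one per run) detected binding, and scanned fluorescence was regression-normalized. Binding z-scores use random background probes as reference.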

The test system of assay [2] is LXRa:RXRa (NR concentration 270 nM, RXRa partner concentration 90 nM). The method in brief: as §1
Assay [3] deals with LXRa homodimer (NR concentration 270 nM). The method in brief: as §1
Assay [4] relates to LXRb:RXRa (NR concentration 270 nM, RXRa partner concentration 90 nM). Put shortly: as §1
Assay [5] concerns LXRb homodimer (NR concentration 270 nM). The method in brief:
as §1

The subject of assay [6] is PPARa:RXRa (NR concentration 270 nM, RXRa partner concentration 90 nM). Put shortly: as §1
Assay [7] deals with PPARg:RXRa (NR concentration 180 nM, RXRa partner concentration 90 nM). Put shortly:
as §1

Assay [8] deals with PPARg:RXRa 270nM:90nM, anti-RXR (NR concentration 270 nM, RXRa partner concentration 90 nM). The method in brief:
as §1

Assay [9] has as its system PPARg:RXRa 30nM:10nM, anti-RXR (NR concentration 30 nM, RXRa partner concentration 10 nM). The method in brief:
as §1

Assay [10] concerns PPARg:RXRa 90nM:30nM, anti-RXR (NR concentration 90 nM, RXRa partner concentration 30 nM). Put shortly: as §1
The subject of assay [11] is PPARg:RXRa DBDmut IVT, anti-RXR (DBD mutation: RXRa K156A/R161A, NR concentration 270 nM, RXRa partner concentration 90 nM). Put shortly:
as §1

Assay [12] concerns PPARg:RXRa IVT, anti-PPARg (NR concentration 270 nM, RXRa partner concentration 90 nM). The method in brief:
as §1

Assay [13] deals with PPARg DBDmut:RXRa IVT, anti-PPARg (DBD mutation: PPARg1 K132A/R137A, NR concentration 270 nM, RXRa partner concentration 90 nM). The method in brief:
as §1

The test system of assay [14] is PPARg DBDmut IVT, anti-PPARg (DBD mutation: PPARg1 K132A/R137A, NR concentration 270 nM). Put shortly:
as §1

The subject of assay [15] is PPARg homodimer (NR concentration 180 nM). The method in brief:
as §1

Assay [16] has as its system PXR:RXRa (NR concentration 270 nM, RXRa partner concentration 90 nM). Put shortly: as §1
Assay [17] concerns PXR homodimer (NR concentration 270 nM). The method in brief:
as §1

For assay [18], the system named is RARa homodimer (NR concentration 270 nM). Put shortly:
as §1

Assay [19] deals with RARb:RXRa (NR concentration 270 nM, RXRa partner concentration 90 nM). Put shortly: as §1
Assay [20] has as its system RARa:RXR (NR concentration 270 nM, RXRa partner concentration 90 nM). Put shortly: as §1

Regarding TCTCGGAGGACACGAAAGGTCAGAACTCGACATC, the PBM binding z-score in [1] stood at 2.77; in assay [2], 3.63; in assay [3], 3.3; in assay [4] it was 3.19; in assay [5], 0.189; in assay [6], 3.29. In addition, the PBM binding z-score in assay [7] turned out to be 1.1; in assay [8], 2.1; in [9] it was 2.51; in assay [10], 2.07; in [11] it was 1.63; in assay [12], 1.22. Also, the PBM binding z-score is -0.541 in assay [13]; -0.269 in assay [14]; 3.91 in assay [15]; 4.08 in assay [16]; 0.978 in [17]; 2 in [18]. In addition, the PBM binding z-score in assay [19] amounted to 3.83.
For the sequence CCGACTGGGGCAAAGGTTACCACACTCAGTACGA, the PBM binding z-score in assay [1] was 1.86; in assay [2], 1.89; in assay [3], 0.137; in [4], 2.27; in [5], -0.702; in assay [6], 5.83. Moreover, the PBM binding z-score in assay [7] was determined as 10.7; in assay [8], 8.79; in assay [9], 8.43; in [10] it was 9.24; in assay [11] it was 4.8; in [12], 5.98. Further, the PBM binding z-score was 0.442 in [13]; 0.282 in [14]; 1.18 in assay [15]; 2.44 in [16]; -0.0158 in assay [17]; 0.0195 in assay [18]. The same sequence showed a PBM binding z-score in assay [19] of 2.54.
For TCTTGTAGATCAAAGGTTAAGACAGCCGAAGCCT, the PBM binding z-score in [1] was 1.72; in assay [2], 2.27; in assay [3], 0.473; in [4] it was 2.31; in assay [5], -0.101; in assay [6], 4.74. The PBM binding z-score in assay [7] turned out to be 8.11; in [8], 8.23; in assay [9], 7.63; in assay [10] it was 8.39; in assay [11], 2.1; in assay [12], 3.94. The PBM binding z-score in assay [13] is 1.03; in assay [14] it was 0.9; in assay [15], 1.28; in [16], 2.12; in assay [17] it was -0.0752; in [18], 0.276. In [19], this sequence returned a PBM binding z-score of 1.91.
Regarding AGAACGAGGGCAATGAGTTCATAGCACGGGTGGC, the PBM binding z-score in assay [1] is 1.78; in assay [2], 2.26; in assay [3], 1.48; in [4] it was 1.11; in [5], -0.445; in assay [6] it was 2.83. Besides, the PBM binding z-score in [7] is 2.16; in assay [8], 1.57; in assay [9], 0.0417; in assay [10] it was 0.912; in assay [11], 3.4; in assay [12] it was 3.12. Also, the PBM binding z-score worked out at 0.564 in assay [13]; 0.148 in [14]; 0.482 in assay [15]; 15.2 in assay [17]; 2.56 in [20]; 0.017 in assay [18]. The sequence also had a PBM binding z-score in [19] of 2.79.
On to CCTTACGGGTCAAGGTAATAGCACGGGTGGTACG, for which the PBM binding z-score in [1] was 5.58; in assay [2], 3.16; in assay [3] it was -0.011; in assay [4], 2.58; in assay [5], -0.283; in [6], 4.8. Moreover, the PBM binding z-score in assay [7] turned out to be 4.75; in assay [8] it was 4.34; in assay [9], 1.46; in assay [10], 3.28; in [11] it was 1.83; in assay [12] it was 3.41. In addition, the PBM binding z-score in assay [13] is 0.176; in assay [14], -0.496; in [15], 1.93; in assay [16], 2.54; in assay [17] it was 0.213; in assay [18] it was 0.734. For the same sequence, the PBM binding z-score in assay [19] was 4.1.
With GATACAAGGTCAGCTAGAGGCCAGAGTATGGAAA, the PBM binding z-score in assay [1] was 5.51; in assay [2], 3.77; in [3], 0.325; in assay [4], 2.78; in [5], -0.103; in assay [6], 4.53. The PBM binding z-score in [7] is 3.95; in [8] it was 3.5; in [9] it was 1.23; in assay [10], 2.18; in assay [11], 2.56; in assay [12] it was 3.25. Further, the PBM binding z-score in [13] worked out at 0.75; in assay [14], 0.155; in assay [15], 3.37; in assay [17], 0.19; in [20], 4.64; in [18] it was 1.06. This sequence yielded a PBM binding z-score in assay [19] of 5.05.
In the case of CCGACGGGGGCAGAAAGGTTACCATACCATCCGG, the PBM binding z-score in assay [1] was 2.77; in assay [2], 2.96; in assay [3] it was 0.333; in assay [4], 4.22; in assay [5], 3.55; in [6] it was 3.93. The PBM binding z-score came out at 1.68 in assay [7]; 3.06 in assay [8]; 0.967 in assay [9]; 2.16 in assay [10]; 0.901 in [11]; 2.55 in [12]. Moreover, the PBM binding z-score is 3.18 in [13]; 2.71 in assay [14]; 2.43 in [15]; 2.06 in [17]; 3.91 in assay [20]; 0.566 in assay [18].
